# The sample as a whole holds a higher share of hits than the screen did.
# Vaccinia mCherry = inhibitors of vaccinia virus infection (mCherry reporter signal); AID 720579; Potency, µM (highest dose often 36.5 µM), most hits filed as inhibitors; 310,000 tested, 0.63% active; Vaccinia virus mCherry reporter infection, fluorescence; calls by dose curve; tested in A549 cells; note: nearly all actives have a fitted effect of over 35% in size
# Shiga inhibitor = Shiga toxin inhibition | Vero cells, Shiga toxin protein synthesis inhibition reporter | inhibition, % at 38.7 µM | 290,000 tested, 9.2% active | AID 2315; in the data active = inhibition mostly above about 28%, no sharp cut-off; inactive = mostly below about 43%
# CHX counter = affects cycloheximide protein synthesis inhibition readout, counter-screen; cell reporter, cycloheximide protein synthesis inhibition counterscreen; max response, %; 300,000 tested, 12% active; AID 2314; in the data active = max response mostly above about 13%, no sharp cut-off; inactive = mostly below about 14%; note: read at 38.3 µM for the half of the compounds with a filed dose
# Marburg entry inh = blocks Marburg virus binding to or entry into cells | Potency, µM (doses to about 37.8 µM), most hits filed as inhibitors | Marburg virus pseudotyped entry inhibition, cell reporter | 300,000 tested, 1.8% active | AID 540276; calls by dose curve; tested in HEK293 cells
# VACV Venus inh = inhibitors of vaccinia virus (Venus reporter) | 330,000 tested, 0.46% active | Vaccinia virus Venus reporter expression, fluorescence | Potency, µM (highest dose often 36.5 µM), actives largely listed as inhibitors; calls by dose curve; tested in A549 cells; note: nearly all actives have a fitted effect of over 30% in size
# LASV entry inh = blocks Lassa virus binding to or entry into cells | Potency, µM (series often up to 37.9 µM), usual class: inhibitors | 300,000 tested, 1.2% active | AID 540256 | Lassa virus pseudotype entry inhibition, cell reporter; calls by dose curve; tested in HEK293 cells; note: nearly all actives have a fitted effect of over 50% in size
# Hits are given with their value; – = inactive; ? = inconclusive; · = not tested or not shown; [ ] = dose if it differs, or a comment.
SMILES,Vaccinia mCherry,Shiga inhibitor,CHX counter,Marburg entry inh,VACV Venus inh,LASV entry inh
O=C(O)CCn1ncc2ccccc2c1=O,–,–,–,–,–,–
CCOC(=O)/C(C#N)=C/c1c[nH]c2ccccc12,–,80.9,28.4,?,–,?
COc1ccc(OC)c(/C=C/C(=O)Nc2ccc(C(=O)OCCC(C)C)cc2)c1,–,·,·,·,–,?
O=C(CSCc1ccccc1Cl)N1CCN(c2ccccn2)CC1,–,119,59,–,–,–
COc1ccc(NC(=O)c2cc(-c3ccc(OC)c(OC)c3)on2)cc1OC,–,–,–,–,–,–
O=S(=O)(Nc1cccnc1)c1cccc(C(F)(F)F)c1,–,–,–,–,–,?
COc1ccc(-c2nc3cc(C)c(Br)c(C)n3c2CC(C)(C)C)cc1OC,–,·,·,·,–,·
Cn1c(-c2ccc(-c3ccccc3)cc2)c[nH]c1=S,·,68.8,30.9,?,?,?
Cc1[nH]c2c(ccc3ccccc32)c1C1C(CCN)C1(C)C (configuration not stated),·,–,–,26µM,·,?
COc1ccc(OC)c(N=c2ssnc2Cl)c1,–,–,–,–,–,–
CC1CCN(c2nn3c(=O)c(C(=O)NCc4ccc(Cl)cc4)cnc3s2)CC1,–,·,·,·,–,–
CCNC(=O)NC(=O)C(C)Sc1nnc(COc2ccccc2Cl)o1 (configuration not stated),·,–,15.0,–,–,?
CCN(CC)CCN1C(=O)c2ccccc2NC1c1ccc(C)cc1 (configuration not stated),·,–,–,?,·,–
O=C(Cc1ccc([N+](=O)[O-])cc1)NC1CCCCCC1,·,–,–,·,·,·
O=[N+]([O-])c1cc(-c2cnc3ccccc3n2)ccc1Oc1ccc(Cl)cc1,·,39,38,·,·,·
CCc1cccc(NC(=O)Cn2c(=O)n(Cc3ccccc3)c(=O)c3c2c2cc(OC)ccc2n3C)c1,–,·,·,·,–,–
Oc1ccc(/C=N/Nc2nc(N3CCCCCC3)nc(N3CCCCCC3)n2)c(O)c1,?,–,–,?,–,?
COc1cccc(/C=N/NC(=O)C[n+]2ccccc2)c1O,–,–,–,–,–,–
COc1ccc(OCCC(=O)Nc2ccccc2)cc1,·,26,17,·,·,·
Cc1ccccc1/C=N/Nc1ccnc2cc(Cl)ccc12,?,–,–,?,?,?
CN(Cc1ccccc1)c1nc(CN2CCOCC2)nc2scc(-c3ccccc3)c12,–,–,–,–,–,–
CCc1noc(C)c1C(=O)Nc1nc2ccc(F)cc2s1,–,·,·,?,–,–
Fc1cccc(CSc2nnc3c(n2)[nH]c2ccccc23)c1,·,–,19.3,·,·,·
COCCn1c(C)cc(O)c(C(c2ccccc2)N2CCN(c3ccccc3F)CC2)c1=O (configuration not stated),–,·,·,·,–,?
CC(C)Oc1ccc(CCNC(=O)C2CCC(=O)N(Cc3cccc(F)c3)C2)cc1 (configuration not stated),–,–,55,–,–,–
SMILES,Vaccinia mCherry,Shiga inhibitor,CHX counter,Marburg entry inh,VACV Venus inh,LASV entry inh
CC1=C([N+](=O)[O-])C(c2ccc3c(c2)OCO3)N(C)C(=O)N1C (configuration not stated),–,–,–,–,–,–
CCC(C)c1ccc(NC(=O)CC(C)=O)cc1 (configuration not stated),·,–,21,?,·,–
C[N+]1(CCNC(=O)/C=N\O)CCCCC1,·,·,·,–,·,·
CCOc1cccc(C(=O)NC(=S)Nc2cccnc2)c1,–,80,38,?,–,?
COc1ccc(CCNC(=O)C2CCC(=O)N(CCc3ccc(OC)cc3)C2)cc1 (configuration not stated),·,–,–,·,·,·
COc1cccc(N2CCN(CC(=O)Nc3nnc(-c4ccccc4)s3)CC2)c1,?,–,–,?,–,0.79µM
O=C(Nc1ccc2c(c1)C(=O)OC2)c1ccc(F)cc1F,–,35,27,–,–,?
CN(C)C(=O)c1ccc(NC(=O)CSc2nnc(-c3ccc4c(c3)OCO4)o2)cc1,–,·,·,?,–,–
CN(C)S(=O)(=O)c1cccc(NC(=O)Cc2ccc(Cl)cc2)c1,–,–,–,–,–,13µM
O=C(Nc1ccc(Cl)cc1)c1ccc2c(c1)N(Cc1ccccc1)CCS2,–,·,·,–,–,–
Cc1ccc2nc(-c3ccc(NC(=O)CSc4nc(N)cc(=O)[nH]4)cc3)sc2c1,–[7.34 µM],94.0,30.3,·,–[7.34 µM],·
COc1cccc([C@H]2/C(=C(\O)c3ccc4c(c3)OCCO4)C(=O)C(=O)N2CCN(C)C)c1,·,·,·,–,·,·
CSc1ccc(/C=N/NC(=O)c2ccccc2Cl)cc1,–,91.3,31.8,?,–,8.91µM
O=C(NC1CCCCCC1)C1CCC(CNS(=O)(=O)c2ccc(Br)s2)CC1 (configuration not stated),–,–,–,–,–,–
COC(=O)c1nc(NNC(=O)c2ccccc2)sc1-c1ccccc1,?,–,–,–,–,–
CC(C)CN(C(=O)COC(=O)CCSc1ccc(F)cc1)c1c(N)n(Cc2ccccc2)c(=O)[nH]c1=O,–,·,·,?,–,–
CCn1c(C(=O)N2CCc3ccccc3C2)cc2oc3ccccc3c21,·,–,–,–,·,–
Cn1c(SCc2ccccc2Cl)nc2ccccc21,·,76,53,–,?,–
O=C(/C=C/Nc1ccccc1Oc1ccccc1)c1ccco1,–,119,51,?,–,?
Cc1ccc2c(CN3CC(C)CC(C)C3)cc(=O)oc2c1C (configuration not stated),–,–,–,–,–,–
O=C1c2cccc3c(N4CCCCC4)ccc(c23)C(=O)N1c1ccc(O)cc1,–,–,18,?,–,–
O=C(CSc1cccs1)Nc1ccc2ccccc2c1,·,125,46,–,·,–
O=C1c2ccccc2CN1c1ccccc1,–,54,38,?,–,–
COc1ccc(NC(=O)c2sc3nc[nH]c(=O)c3c2C)cc1OC,–,·,·,·,–,?
Cc1cc(N/N=C/c2ccccc2Cl)nc(NCc2ccccc2)n1,13µM,–,28,?,?,?
CC(=O)c1cn(CC(=O)NCc2ccc3c(c2)OCO3)c2ccccc12,?,–,–,?,–,–
COc1cc(-c2c(C#N)c(N)nc3c2c(C)nn3-c2ccc(C)c(C)c2)cc(OC)c1OC,·,–,–,21µM,·,?
C[C@@H](NC(=O)[C@@H]1Cc2ccccc2CN1)C(=O)Nc1ccc2c(c1)OCCO2,·,67,27,·,·,·

# From PubChem
